The whole screen tested about 310,000 compounds, of which about 14,000 (4.5%) showed an effect of 50% or more. The effect is printed as a negative number. Many of the other results were omitted from the sample, so strong results are more common in it than they were.
Target: human ether-à-go-go-related gene (hERG) potassium channel (human, UniProt Q12809)
Assay: primary screen, population patch clamp on CHO cells stably expressing hERG; higher = less effect of the substance
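Further: peak tail current of the secondary pulse compared with the same well before compound.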

human ether-à-go-go-related gene (hERG) potassium channel, sequence (Q12809 whole entry, looked up): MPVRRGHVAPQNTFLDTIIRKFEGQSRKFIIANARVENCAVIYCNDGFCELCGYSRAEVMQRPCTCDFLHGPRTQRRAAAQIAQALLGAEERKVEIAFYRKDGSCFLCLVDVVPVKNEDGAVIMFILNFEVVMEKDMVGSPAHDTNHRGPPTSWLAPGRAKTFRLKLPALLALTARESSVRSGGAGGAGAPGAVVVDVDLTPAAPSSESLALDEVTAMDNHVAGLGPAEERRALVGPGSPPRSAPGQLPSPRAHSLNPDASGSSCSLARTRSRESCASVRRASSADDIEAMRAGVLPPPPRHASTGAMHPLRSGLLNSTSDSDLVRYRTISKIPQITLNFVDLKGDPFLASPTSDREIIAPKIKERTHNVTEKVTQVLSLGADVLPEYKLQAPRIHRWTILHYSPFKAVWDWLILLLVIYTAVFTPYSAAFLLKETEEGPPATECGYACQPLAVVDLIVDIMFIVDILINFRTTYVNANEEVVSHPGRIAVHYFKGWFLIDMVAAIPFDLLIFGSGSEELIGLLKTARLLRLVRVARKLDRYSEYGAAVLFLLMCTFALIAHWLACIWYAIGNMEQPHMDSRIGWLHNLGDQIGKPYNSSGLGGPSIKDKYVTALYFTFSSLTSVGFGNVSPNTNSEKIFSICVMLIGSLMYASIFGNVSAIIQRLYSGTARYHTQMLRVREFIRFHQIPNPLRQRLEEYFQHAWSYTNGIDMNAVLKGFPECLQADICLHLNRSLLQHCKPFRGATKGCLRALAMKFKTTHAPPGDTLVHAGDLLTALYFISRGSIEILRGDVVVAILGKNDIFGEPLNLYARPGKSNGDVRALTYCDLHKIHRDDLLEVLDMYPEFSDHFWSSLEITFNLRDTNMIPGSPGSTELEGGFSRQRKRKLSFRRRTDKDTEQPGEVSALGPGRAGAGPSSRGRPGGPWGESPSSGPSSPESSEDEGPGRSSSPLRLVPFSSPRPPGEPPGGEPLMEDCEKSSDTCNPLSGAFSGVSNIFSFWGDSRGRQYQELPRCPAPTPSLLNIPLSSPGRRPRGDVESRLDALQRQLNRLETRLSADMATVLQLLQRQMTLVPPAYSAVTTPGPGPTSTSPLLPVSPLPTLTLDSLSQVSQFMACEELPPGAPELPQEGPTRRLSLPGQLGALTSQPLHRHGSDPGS

Row | SMILES | hERG current change (%, negative = inhibition) at 10uM [%]
1 | COC(=O)[C@@]1(Cc2ccc(F)cc2)[C@H]2c3cc(C(=O)N(C)C)n(CCSCCO)c3C[C@H]2CN1C(=O)c1ccccc1 | -34.4
2 | O=C(NN(CC(O)COc1ccccc1)CC(O)COc1ccccc1)c1ccccc1 (stereo not shown) | -66.1
3 | CC(C)(C)C(=O)Nc1cc2c3c(c1)CC(=O)N3CCC2 | 18.3
4 | COC(=O)c1coc(-c2ccc(OC)cc2)c1C(=O)OC | 13.8
5 | COc1ccc(NC(=O)COc2cccc(-n3cnnn3)c2)cc1 | -54.3
6 | COc1ccc(S(=O)(=O)N2CCCC(C(=O)N3CCN(c4ccccc4)CC3)C2)cc1Cl (stereo not shown) | -62
7 | COc1cccc(C2CNC3(CCCC(C)C3)c3[nH]c4ccccc4c32)c1OC.Cl (stereo not shown) | -23.6
8 | CN1CCN(C(=S)SCC(=O)Nc2ccc(Cl)cc2C(=O)c2ccccc2)CC1 | -29.8
9 | c1ccc(OCCN2CCN(Cc3nc(-c4ccc5c(c4)OCO5)no3)CC2)cc1 | -51.5
10 | Br.CC1(C(=O)CSc2ncn[nH]2)CCC(=O)O1 (stereo not shown) | 2.21
11 | Cc1ccc(N2CN(CCC3=CCCCC3)CNC2=S)cc1 | 18
12 | NS(=O)(=O)c1ccc2nc(NC(=O)CS(=O)(=O)c3ccccc3)sc2c1 | 26.8
13 | O=C(N/C(=C\c1cccc([N+](=O)[O-])c1)C(=O)N1CCOCC1)c1cccc(Br)c1 | -4.26
14 | CC(C)c1nc2ccc(NC(=O)C34CC5CC(CC(C5)C3)C4)cc2[nH]1 | 4.9
15 | CCOc1ccc(NC(=O)Nc2ccon2)cc1 | 16.7
16 | COc1ccc(CN2CCC(N(CCc3ccccc3)Cc3ccccc3)CC2)c(OC)c1.O=C(O)C(=O)O | -74.5
17 | COC(=O)C1=C(c2ccc(F)cc2F)C[C@@H]2CC[C@H]1N2C(=O)NC1Cc2ccccc2C1 | -16.9
18 | Cl.O=C(NCC(c1cccs1)N1CCOCC1)c1cc2ccccc2o1 (stereo not shown) | -15.7
19 | NC(=O)CN1C2CCC1CC(NC(=O)C1CC1)C2 (stereo not shown) | 14.7
20 | Cc1cccc(NC(=O)C2(C)CC3c4ccccc4C2c2ccccc23)c1 (stereo not shown) | 9.5
21 | Cc1cccc(-n2c(SCC(=O)NC3CCCC3)nnc2-c2ccoc2C)c1 | -83.2
22 | COc1ccc(NC(=O)CN(C)C(=O)/C=C/c2cn(-c3ccccc3)nc2-c2ccc(C)cc2)cc1 | 13.8

Row | SMILES | hERG current change (%, negative = inhibition) at 10uM [%]
23 | COc1cccc(C(=O)O/N=C(\N)c2ccccn2)c1 | -2.49
24 | COc1ccc(CC2(CO)CCN(CC3=CC[C@H]4C[C@@H]3C4(C)C)CC2)cc1 | -58.7
25 | Cc1ccccc1CC1(CO)CCCN(C(=O)c2cc(Cl)ccc2F)C1 (stereo not shown) | -16.5
26 | CN(C)CCO/N=C(\c1ccc(Br)cc1)c1cccnc1.O=C(O)C(=O)O | -63.5
27 | Cc1ccc(C(=O)N2CCN(c3ccccc3)CC2)cc1S(=O)(=O)N1CCCC1 | -31.2
28 | O=C(c1ccc(Cl)cc1)N1CCN(c2ccc([N+](=O)[O-])c(NCc3cccnc3)c2)CC1 | -50.1
29 | O=C(Nc1c2c(nn1-c1ccccc1)CS(=O)(=O)C2)c1ccccc1C(F)(F)F | 14.3
30 | COc1ccccc1C(C#N)c1cccc(Cl)n1 (stereo not shown) | 0.219
31 | COc1ccc(C(CNC(=O)C(CCSC)NC(=O)c2ccccc2Cl)N2CCOCC2)cc1 (stereo not shown) | -8.2
32 | COc1cccc(NC(=O)CSc2ccc(-c3ccco3)nn2)c1 | -48.1
33 | O=C(Nc1nc2ccc(Cl)cc2s1)[C@@H]1CCCN1C(=O)c1cccs1 | 3.87
34 | O=C(c1ccc([N+](=O)[O-])cc1)N1CCN(c2ncc(Br)cn2)CC1 | -32
35 | CCc1ccccc1N1C(=O)C2CC=CCC2C1=O (stereo not shown) | -6.41
36 | O=C(NCCN1CCOCC1)c1ccc(Cl)nc1Cl | -2.02
37 | O=C(Nc1cccc(C(=O)O)c1)/C(=C\c1ccccc1Cl)NC(=O)c1ccco1 | 6.89
38 | CNCC(=O)Nc1ccc(Cl)c(C(F)(F)F)c1 | 17.6
39 | C#CCSc1cc(C(F)(F)F)nc(-c2ccccn2)n1 | -62.9
40 | COC(=O)N/N=C(\C)c1ccc(Br)cc1 | 11.6
41 | Nc1ncncc1-c1ccc([N+](=O)[O-])cc1 | -9.28
42 | COc1ccc(/C(O)=C2/C(=O)C(=O)N(CCCN3CCOCC3)C2c2ccc(C(C)C)cc2)cc1 (stereo not shown) | 24.6
43 | CC(=O)Nc1ccccc1OC(=O)N(C)C | 2.41
44 | CCOc1ccc(OCCNC(=O)c2oc3ccccc3c2COC)cc1 | -32.5

Row | SMILES | hERG current change (%, negative = inhibition) at 10uM [%]
45 | Cn1c(=O)[nH]c(=O)c2c1nc(SCCC(=O)O)n2Cc1cccc(Br)c1 | 1.52
46 | NS(=O)(=O)c1ccc(CCNC(=O)[C@@H]2CCCN2S(=O)(=O)c2ccccc2F)cc1 | -2.88
47 | CCC(C)(C)NC(=O)C(c1cccnc1)N(C(=O)c1csnn1)c1ccc(C)cc1 (stereo not shown) | 10.6
48 | CCOC(=O)COc1c(OC)cc(Cl)cc1C1Nc2ccccc2C(=O)N1c1cccc(C)c1 (stereo not shown) | -8.45
49 | COC(=O)c1cc(Br)c(=O)n(Cc2ccncc2)c1 | -1.41
50 | CCOC(=O)C1(CC2CCCCO2)CCN(Cc2nc(C(C)C)cs2)CC1 (stereo not shown) | -5.24
51 | Cc1nn(-c2ccccc2)cc1/C=N/O | 0.476
52 | O=C(NCc1nc2ccccc2[nH]1)C1=C[C@@H](c2ccccc2)C[C@@H](OCc2ccc(CO)cc2)O1 | -64.9
53 | CC(=O)N1CCOc2ccc(S(=O)(=O)N3CCCCC3)cc21 | 11.6
54 | COc1ccc(Cl)cc1NC(=O)CN(C)Cc1ccc(OC)c(OC)c1 | -9.72
55 | Cc1ccc(NS(=O)(=O)c2ccc(-c3csc(C)n3)s2)c(C)c1 | 16
56 | Cc1ccccc1CC1(CO)CCCN(C(=O)c2ccccc2N(C)C)C1 (stereo not shown) | -1.63
57 | CC(C)SCC(=O)Nc1ncc2c(n1)-c1ccccc1CC2 | 7.72
58 | CSc1ncc(CN2CCN(CCC(C)C)C(CCO)C2)cn1 (stereo not shown) | -1.45
59 | CCN1C(N(C)C)=NC[C@@H]1Cc1ccccc1 | -1.57
60 | Brc1ccc(CSc2nnc(-c3ccccn3)n2Cc2ccco2)cc1 | -16.8
61 | Cc1cc(C)n(-c2nc(SCC(=O)N3CCCC3)c3c4c(sc3n2)CCCC4)n1 | -9.29
62 | COc1ccccc1N1CCN(C(=O)c2ccc(S(=O)(=O)N3CCCCC3)cc2)CC1 | -10.2
63 | O=C(CN1CCN(C(=O)C2COc3ccccc3O2)CC1)Nc1ccc(F)cc1 (stereo not shown) | -75.7
64 | CC(=O)c1c(C)[nH]c(C(=O)COc2ccc3c(C)cc(=O)oc3c2)c1C | 7.54
65 | CCCc1cc(=O)oc2cc(OCC(=O)N3CCC(C(=O)O)(c4ccccc4)CC3)ccc12 | 6.41
66 | COc1ccc(CNC/C=C/c2ccccc2)cc1.Cl | -42.2

Row | SMILES | hERG current change (%, negative = inhibition) at 10uM [%]
67 | O=C(O)C(=O)O.OC(CNC1CCCc2ccccc21)COc1c(Cl)cccc1Cl (stereo not shown) | -56.5
68 | CCc1nc(SCC(=O)N2c3ccccc3CC2C)c2c(C)c(C)sc2n1 (stereo not shown) | -5.78
69 | O=C(/C=C/c1ccc([N+](=O)[O-])cc1)NC1CC2CCC1C2 (stereo not shown) | -67.8
70 | COc1ccc(C2=NOC(Cn3nc(C(=O)NCc4ccc(C)cc4)cc3-c3ccccc3)C2)cc1 (stereo not shown) | 2.68
71 | COC(=O)c1ccccc1S(=O)(=O)N1CCC(C(=O)OC(C)C(=O)Nc2ccccc2OC)CC1 (stereo not shown) | -51.3
72 | Cc1oc(-c2cccc(Cl)c2)nc1CS(=O)(=O)CC(=O)NC1CCCC1 | 6.45
73 | Cc1ccc(NCc2nnc(SCC(=O)c3ccccc3)n2Cc2ccco2)c(C)c1 | -7.53
74 | CCCC#CCN1CCN(C23CC4CC(CC(C4)C2)C3)CC1 | -16.1
75 | O=C(NCCNc1ccc([N+](=O)[O-])cc1)c1ccc(Cl)cc1 | -52.8
76 | CC(C)Oc1c(Cl)cc(CNC(C)(C)CO)cc1Cl | 0.775
77 | COC(=O)c1cc(C(=O)OCC(=O)NC2CCCCCCC2)cc([N+](=O)[O-])c1 | -7.58
78 | CCCS(=O)(=O)N1CCN(Cc2ccc(OCc3ccccc3)c(OC)c2)CC1.O=C(O)C(=O)O | -43.2
79 | Cc1cccn2c(=O)c3cc(S(=O)(=O)c4ccccc4)c(=N)n(Cc4ccc(F)cc4)c3nc12 | 24.7
80 | CCCN1Cc2cccc(C(=O)NC(CC(=O)OCC)c3ccc(OC(C)C)cc3)c2C1=O (stereo not shown) | -37.6
81 | COc1ccc(C(C)=O)cc1Cn1nc(C)c([N+](=O)[O-])c1C | 18.5
82 | O=C(CSc1n[nH]c(-c2ccco2)n1)Nc1ccccc1 | -20.4
83 | CCCNC(=O)OC[C@H]1O[C@H](CCO/N=C/[C@@H](OC)[C@H](C)/C=C/CC(=O)OC)C=C[C@@H]1Oc1ccc(OC)cc1 | -11.1
84 | Cc1sc2nc(SCC(=O)NCc3ccco3)n(Cc3ccccc3)c(=O)c2c1C | -3.84
85 | COCCNC(=O)c1ccc2c(Cl)c3c(nc2c1)CCC3 | -30.2

Source: paper PMC4336329 (PLoS ONE, 2015)
